Compounds with a hit are over-represented: about 3.4% of the library has one in this group of screens.
Mcl1 Noxa PPI: disrupts binding of human Mcl-1 to Noxa peptide; Q07820; TR-FRET Mcl-1/Noxa peptide binding, 2 h; inhibition, % at 21.7 µM; 220,000 tested, 1.5% active; AID 1022;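 active means compounds that cut the protein-peptide binding signal by more than 50% relative to plate controls in a single-dose test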;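 further: His-tagged Mcl-1 with rhodamine Noxa BH3 peptide and terbium anti-His antibody; 0% = Mcl-1 plus Noxa peptide wells and 100% = peptide-only wells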
Mcl1-Bid inh: Mcl-1/Bid interaction inhibition. Q07820. TR-FRET Mcl-1/Bid-Dy647 peptide binding, 1536-well. inhibition, % at 21.7 µM. 220,000 tested, 0.97% active. AID 1021;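 active means compounds that cut the binding signal by more than half at the single screening dose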;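 further: His-tagged Mcl-1 with europium anti-His antibody binding Bid BH3 peptide; 0% = Mcl-1 plus peptide wells and 100% = peptide-only wells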
Bim-Mcl-1: human Bim-Mcl-1 interaction inhibition. Q07820. Bead-based flow cytometry, Bim peptide-Mcl-1 binding. inhibition, % at 10 µM. 190,000 tested, 0.1% active. AID 1009; in the data active means inhibition above about 40%;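 further: 0% = no compound tracer wells and 100% = peptide blocker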
NCF1 inh: blocks human p47phox regulatory protein of NADPH oxidases | P14598 | p47phox/p22phox peptide binding, fluorescence polarization, 2 h | inhibition, % at 24.7 µM | 220,000 tested, 0.53% active;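 further: 0% = p47phox with labelled peptide and 100% = labelled peptide alone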
Target sequence (P14598 whole entry, looked up): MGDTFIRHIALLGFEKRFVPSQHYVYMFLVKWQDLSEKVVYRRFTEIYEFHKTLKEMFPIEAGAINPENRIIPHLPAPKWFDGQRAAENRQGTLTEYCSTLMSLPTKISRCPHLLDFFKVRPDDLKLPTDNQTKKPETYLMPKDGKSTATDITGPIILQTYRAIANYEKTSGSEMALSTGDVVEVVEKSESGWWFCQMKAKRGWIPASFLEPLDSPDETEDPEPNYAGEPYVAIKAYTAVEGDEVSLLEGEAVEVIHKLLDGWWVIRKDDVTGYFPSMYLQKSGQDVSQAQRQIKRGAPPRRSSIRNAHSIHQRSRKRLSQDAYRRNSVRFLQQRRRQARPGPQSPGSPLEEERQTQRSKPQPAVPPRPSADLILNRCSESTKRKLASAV
14-3-3 Bad PPI: disrupts binding of bovine 14-3-3 zeta to phospho-Bad peptide; TR-FRET 14-3-3zeta/Dy647-pBad peptide displacement, 1 h; inhibition, % at 21.7 µM; 220,000 tested, 0.71% active;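 active means inhibition above about 70%, limit read from the data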;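 further: 0% = full 14-3-3 plus peptide FRET controls and 100% = background without 14-3-3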
eIF4E 4G PPI: blocks eIF4E binding to eIF4G | inhibition, % at 21.7 µM | TR-FRET eIF4E-eIF4GI(517-606) binding, 2 h | AID 782 | 220,000 tested, 0.37% active;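 further: 0% = full FRET control wells and 100% = background wells lacking eIF4GI fragment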
An asterisk follows results filed as active; nt = no result given; [ ] = another dose, or the depositor's remark.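 How the source made its calls, unless noted: active means inhibition above about 30% (limit read from the data); inactive means the rest.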

SMILES	Mcl1 Noxa PPI	Mcl1-Bid inh	Bim-Mcl-1	NCF1 inh	14-3-3 Bad PPI	eIF4E 4G PPI
CCC(C(=O)NC(C)CCc1ccccc1)n1nc(C)n2c(cc3occc32)c1=O (stereo not given)	5	-17	0	-13	-8	2
O=c1[nH]c2ccccc2c2nc3ccccn3c12	-4	5	3	3	11	5
CCN1CCN(CCNC(=O)c2ccc(/C=C3/Sc4ccccc4N(Cc4ccccc4C)C3=O)cc2)CC1	31	-7	-7	104*	70*	28
CN(C)c1ccc(NC(=O)Nc2ccc3snnc3c2)cc1	93*	-67	5	1	3	12
N#C/C(=C\c1sc(N2CCOCC2)nc1-c1ccccc1)C(=O)Nc1cccc2ccccc12	21	57*	0	-30	-5	45*
COc1ccc(OC)c(C(c2nnnn2CCC(C)C)N2CCN(C(=O)c3ccco3)CC2)c1 (stereo not given)	16	19	12	-22	48	-3
COC(=O)CCCC1=CC2=C(c3ccccc3)C(=O)C(C)(OC(=O)C3CCCC3)C(=O)C2=CN1CC1CC1 (stereo not given)	7	-94	nt	-15	-3	89*
O=C(COc1ccc2ccccc2c1)Nc1cccc2c1C(=O)NC2=O	-119	60*	-3	20	66	13
CCCCNC(c1ccccc1)c1ccncc1 (stereo not given)	28	11	-1	-6	71*	9
CCOc1cc(CNc2ccc(N3CCCC3)cc2)cc(Cl)c1OC	76*	6	-2	-2	19	35*[fluorescence artefact?]
CC(C)c1ncc(S(=O)(=O)c2ccc(C(F)(F)F)cn2)c(N)n1	-11	-12	nt	-8	-3	-1
CC(C)(C)c1cccc(Oc2nn[nH]n2)c1	-9	30	-1	1	79*	6
Cn1nc(N)c2c(-c3ccc(Cl)cc3)c(C#N)c(N)nc21	13	-15	1	62*	8	-6
CCS(=O)(=O)c1nn2c(N)c(/C=C3/C=CC(=O)C(OC)=C3)c(=O)nc2s1	58*	-42	0	-31	-6	5
O=C(Nc1ccc(S(=O)(=O)Nc2nccs2)cc1)c1ccc(=O)[nH]c1	62*	-56	3	-47	8	3
O=C(NC1CCCC1)c1n[nH]c2ccccc12	15	-15	0	-2	-8	-2
CC(C)c1ccc(C(CC(=O)c2ccc(Cl)cc2)C(=O)O)cc1 (stereo not given)	-3	-6	-3	9	-3	-8
CCn1c2ccccc2c2cc(NC(=O)c3ccco3)ccc21	20	19	-7	-22	91*	2
CSC(=NCc1cccnc1)NS(=O)(=O)c1cccs1	-15	71*	3	-1	-7	2
Cn1c(CO)cnc1-c1ccccc1	20	-13	nt	-3	0	0
Oc1ccc(-c2csc(Nc3ncccn3)n2)cc1O	87*	-47	0	3	-7	-2
COc1ccc(/C=N/n2cncn2)cc1Cn1cc([N+](=O)[O-])cn1	24	-2	nt	-18	6	-2
Cc1ccccc1C(=O)NNc1ccc(-c2csnn2)cc1	-4	-20	nt	-3	-5	2
COc1ccc(NC(=O)N2CCC(CO)(CC3CCCCO3)CC2)c(OC)c1 (stereo not given)	-9	-59	nt	3	-2	-4
CC1=CC(=O)c2c(O)ccc(O)c2C1=O	96*	99*	23	-23	91*	63*
SMILES	Mcl1 Noxa PPI	Mcl1-Bid inh	Bim-Mcl-1	NCF1 inh	14-3-3 Bad PPI	eIF4E 4G PPI
C=CCn1c(=S)[nH]c2nc3c(cc2c1=O)CCCC3	6	-32	-1	-18	-9	7
CC(=O)Nc1sc(N/N=C\c2ccccc2Cl)nc1-c1cccs1	61*	7	-2	-2	12	4
CC(=O)c1sc(NC(=O)COc2ccccc2)nc1C	6	-22	0	0	-4	-2
COc1nc(-c2cnccn2)sc1C	27	-9	-2	-4	-3	-1
COc1cc(/C=C/C(=O)O)cc(S(=O)(=O)N2CCc3ccccc3C2)c1OC	9	-19	-1	0	-5	-4
COc1ccc(C(=O)C[n+]2cccc(C)c2C)cc1[N+](=O)[O-]	-4	-5	-4	-1	-9	5
COc1cc(NC(=S)N2CCCCC2C)cc(OC)c1OC (stereo not given)	8	-27	26	-7	-10	3
CCOc1ccc(N(CC(=O)Nc2ccc(C)cc2)S(=O)(=O)c2c(C)[nH]c(=O)[nH]c2=O)cc1	12	19	nt	-6	1	-2
COc1cc(-c2nc3ccc4ccccc4c3c3c2CCC3)cc(OC)c1OC	25	10	-1	-34	71*	2
O=C(COc1ccc(S(=O)(=O)N2CCCC2)cc1Cl)NC1CC1	9	95*	-1	-6	-3	-1
CC(C)CC(NC(N)=O)C(=O)NCc1ccccc1Cl (stereo not given)	5	-26	-2	-8	-3	-1
NC(=O)NC(CC(=O)NCCc1ccc(S(N)(=O)=O)cc1)c1ccc(Cl)cc1 (stereo not given)	3	84*	nt	14	0	3
O=S(=O)(NNc1ccc(Cl)nn1)c1ccc(F)cc1	14	-18	6	-5	8	-4
Cn1ncc(Cl)c1C(=O)Nc1cccc(Cl)c1	52*	4	-1	-11	15	8
O=C(O)c1cc2ccccc2cc1Nc1ccccc1	7	0	nt	-1	2	12
COC(=O)c1ccc(N/N=C/c2cc([N+](=O)[O-])cc(OC)c2O)cc1	61*	12	-2	27	19	10
NC(=O)COc1ccc(-c2noc(COc3ccccc3[N+](=O)[O-])n2)cc1	3	-7	-22	-9	-5	1
Nc1cc(Oc2cccnc2)cc([N+](=O)[O-])c1	4	-15	-37	4	89*	4
CCOc1cc(/C=N/NC(=O)Nc2ccccc2)ccc1O	25	-56	5	75*	-1	0
COc1cc(/C=C2/SC(=O)NC2=O)ccc1Oc1ccc([N+](=O)[O-])cc1[N+](=O)[O-]	90*	-107	nt	-12	33	14
Cc1ccc(S(=O)(=O)CC(=O)c2ccc3c(c2)OCCO3)cc1	11	2	nt	-2	1	6
COc1ccc(OC)c(Nc2ncnc3c2cnn3-c2ccccc2)c1	4	6	-4	-3	-1	-2
O=C(NC1CCC(O)CC1)c1cc(-c2ccco2)nc2ccccc12 (stereo not given)	55*	-43	0	-5	12	40*
Cc1ccc(-c2csc(NC(=O)CSc3nc4ccccc4c(=O)n3CCCN(C)C)n2)cc1	22	-3	0	37*	68	31*
Cc1ccc(C)n1-c1ccc(C(=O)O)cc1	62*	-48	-3	-22	-2	13
Cc1nn(C)c(C(=O)N/N=C/c2ccccc2)c1[N+](=O)[O-]	0	-1	1	-10	-2	5

Screens: PubChem BioAssay, several laboratories
